This passage reports max response results from PubChem BioAssay AID652105 (National Center for Advancing Translational Sciences (NCATS), 2013).

Among all 330,000 compounds or so, about 4,100 (1.2%) were called active. Inconclusive results (about 2%) are left out. How the source made its calls: active means max response of -50% or lower; inconclusive means between -30% and -50%; inactive means -30% or higher. The list comes from a sample in which actives are over-represented; it also holds similar structures and randomly drawn compounds.
On the % scale 0 is the no-effect control and ±100 the full control effect.

Sequence of Phosphatidylinositol 5-phosphate 4-kinase type-2 alpha (Homo sapiens) (P48426 whole entry, looked up): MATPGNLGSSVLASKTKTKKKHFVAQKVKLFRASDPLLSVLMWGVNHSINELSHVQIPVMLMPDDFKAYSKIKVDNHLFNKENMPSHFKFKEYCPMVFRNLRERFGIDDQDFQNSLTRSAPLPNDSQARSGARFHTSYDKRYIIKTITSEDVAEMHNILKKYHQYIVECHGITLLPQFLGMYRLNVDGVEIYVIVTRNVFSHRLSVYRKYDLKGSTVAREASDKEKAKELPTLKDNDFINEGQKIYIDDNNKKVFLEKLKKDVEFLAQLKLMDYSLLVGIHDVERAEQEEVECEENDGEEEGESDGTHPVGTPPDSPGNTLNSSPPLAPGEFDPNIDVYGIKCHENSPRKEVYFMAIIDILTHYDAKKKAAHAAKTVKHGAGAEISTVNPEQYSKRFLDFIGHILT

The target in this experiment is Phosphatidylinositol 5-phosphate 4-kinase type-2 alpha (Homo sapiens) (UniProt P48426). Description: qHTS for Inhibitors of phosphatidylinositol 5-phosphate 4-kinase (PI5P4K). Further: value at the top dose of about 77 µM. Conditions: PI5P4Kalpha enzyme, ADP-Glo luminescence, 60 min; hits give low values. The gist of the method:
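Reactions run in 0.038 M HEPES pH 7.4, 0.28 mM EGTA, 0.1% CHAPS and 5% DMSO, with PI5P4Kalpha, substrate, compound and 5 microM ATP final, one hour at room temperature. Readout is ADP-Glo luminescence.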
`CCCCCn1nnnc1-c1nc2cc3ccccc3cc2[nH]c1=O`: the max response was -6.84% (inactive).

For `COC(=O)c1ccc2nc(-c3ccc(Cl)cc3)c(Cc3cccc(F)c3)n2c1`, the max response was 7.01% (inactive).

For `O=c1[nH]c2ccccc2s1`, the max response is 5.23% (inactive).

On to `CC(=O)Nc1cccc(-c2ccnc3c2CC(C)(C(=O)NCc2ccccc2)O3)c1` (centres undefined), for which the max response was 0.0166% (inactive).

For `O=S1(=O)CC(N2CCN(CCO)CC2)CN1Cc1cn(Cc2ccc(Cl)cc2)nn1` (centres undefined), the max response is -1.75% (inactive).

As to `Nc1nnc(SCC(=O)Nc2ccc3nc(SCC(=O)Nc4ccccc4)sc3c2)s1`, the max response is -22.9% (inactive).

For the molecule `CC1(C)OC(=O)C2=C(C[C@@H](C3CCCC3)O[C@@H]2c2ccc(Cl)cc2)O1`, the max response is 3.13% (inactive).

With `CCOC(=O)C[C@H]1c2ccc(C(F)(F)F)cc2S(=O)(=O)N1c1ccccc1`, the max response was 2.77% (inactive).

Take `COc1cccc(-c2cnc3c(NC(C)=O)cc(-c4cc(F)ccc4OC)cn23)c1`: the max response was 0.465% (inactive).

For `CC(C)(C)S(=O)N1Cc2cc(C(=O)NCCCN3CCOCC3)nc(-c3cccc(-c4cc5ccccc5o4)c3)c2[C@H]1CCO` (some centres undefined), the max response is 0.439% (inactive).

As for `Cc1ccc(/C([O-])=C(/C(=S)NCc2ccco2)[n+]2ccccc2)cc1[N+](=O)[O-]`, the max response is -51.3% (active).

Take `COc1cc(/C=C2/C(=O)NN(c3ccc(F)cc3)C2=O)cc([N+](=O)[O-])c1O`: the max response is -57.5% (active).

Turning to `c1ccc(-c2cc(-c3nnc4sc(-c5ccccn5)nn34)[nH]n2)cc1`, the max response is -57.7% (active).

As to `O=C(c1ccc(Cl)s1)N(Cc1nnc(-c2ccccc2Cl)o1)C1CC1`, the max response was 3.41% (inactive).

Regarding `O=C1c2cccnc2C(=O)N1Cc1cccs1`, the max response is 0.461% (inactive).

Take `COc1cccc(CNC(=O)CN2C(=O)NC(Cc3ccccc3)(c3ccccc3)C2=O)c1` (centres undefined): the max response was -83.2% (active).

In the case of `COc1ccc(C(O)c2nc(-c3ccc4c(c3)OCO4)cs2)cc1` (centres undefined), the max response was -1.53% (inactive).

As to `Cc1cc(NC(=O)CSc2nnc(-c3ccco3)n2N)no1`, the max response is -9.01% (inactive).

Regarding `COC(=O)c1c(C)[nH]c(C)c1-c1ccc([N+](=O)[O-])cc1`, the max response is 8.82% (inactive).

Take `CC1(OC(=O)C2CCCC2)C(=O)C=C2C=C(c3ccc(C#N)cc3)OC=C2C1=O` (centres undefined): the max response is -76.4% (active).

With `COCCNc1ncnc2c1ncn2[C@H]1CN(Cc2ccc(OC)cc2)C[C@@H](CO)O1`, the max response was 2.79% (inactive).

Turning to `O=C(N/N=C/c1ccc([N+](=O)[O-])cc1)c1c[nH]c2ccccc12`, the max response was 1.35% (inactive).

As to `CN1OC[C@@H]2CN(C(=O)c3cccnc3)[C@H](c3ccc(N4CCCCC4)cc3)C[C@@H]21`, the max response was -1.25% (inactive).

On to `CCOc1cccc(/C=N/NC(=S)NCCN2CCOCC2)c1O`, for which the max response was -0.183% (inactive).

Turning to `Fc1ccc(COc2cccc(-c3n[nH]c(=S)o3)c2)cc1`, the max response is -51.9% (active).

As to `Cc1ccc(C(=O)N2CCCc3ccccc32)c(Cl)c1`, the max response is 0.412% (inactive).

On to `CCc1nc2c(OCc3ccc(C(=O)OC)cc3)cccn2c1N(C)C(=O)C(C)C`, for which the max response was -5.01% (inactive).

For the molecule `Cc1nnc(NC(=O)CCCOc2ccccc2)s1`, the max response was -10% (inactive).

Consider `CCOC(=O)C1=CC[C@@H](c2ccccc2)N(S(=O)(=O)c2ccc(C)cc2)[C@H]1c1ccc(CC)cc1`, for which the max response was 6.84% (inactive).

`Cc1ccnc(-n2sc3ccccc3c2=O)n1`: the max response was -98.6% (active).

In the case of `CC1(C(=O)NS(=O)(=O)c2ccccc2)CCN1C(=O)C1CCCCC1` (centres undefined), the max response is 0.69% (inactive).

On to `O=C(N/N=C/c1ccco1)c1csc2c1CCCC2`, for which the max response was -21.6% (inactive).

As for `FC(F)(F)C1CCCN(c2nsc3ccccc23)C1` (centres undefined), the max response is -91.2% (active).

With `CC(C)Nc1nnc(SCC(=O)c2c[nH]c3ccccc23)s1`, the max response was -3.57% (inactive).

For `OC[C@@H]1CN(C2CCCC2)C[C@H](n2cnc3c(NC4CCC4)ncnc32)O1`, the max response was -2.43% (inactive).

With `CCC(c1nc2ccccc2[nH]1)n1c(=O)c(-c2cccs2)nc2ccccc21` (centres undefined), the max response was 1.88% (inactive).

As to `CCCNC(=O)C1(C)CCCN(Cc2cccc(C(F)(F)F)c2)C1` (centres undefined), the max response is -5.32% (inactive).

Regarding `CCS(=O)(=O)C1=NSC2=NC(=O)/C(=C\c3cc(C)n(-c4cccc(OC)c4)c3C)C(=N)N21`, the max response is -20.4% (inactive).

In the case of `CC(C)c1cccc(-c2csc(C(O)c3ccccc3)n2)c1` (centres undefined), the max response was 28.3% (inactive).

`CCCCN1C(=O)C(CC(=O)NCc2cccs2)CC(C(=O)N2CCCCCC2)=C1C` (centres undefined): the max response was 8.96% (inactive).

As to `C#CCOc1ccc(/C=C2/C(=O)NN(c3ccccc3)C2=O)cc1OC`, the max response is -22.1% (inactive).

With `CC1(C)Cc2c(C#N)c(SCc3nc4ccccc4[nH]3)nc(N3CCOCC3)c2CO1`, the max response was 2.17% (inactive).

Consider `Cc1ccc(Cc2c(-c3ccc(Cl)cc3)nc3c4ccccc4ccn23)cc1`, for which the max response was 19.7% (inactive).

In the case of `CC(C)CNC(=O)C1(C)CCCN1C(=O)CSc1ccccc1` (centres undefined), the max response was -2.54% (inactive).

With `C[C@H]1Cn2cnc(C(=O)N[C@H](C)c3ccccc3)c2C(=O)N1`, the max response was -2.59% (inactive).

In the case of `COc1ccc(-c2ccc3[nH]c4c(c3c2)CCN2C[C@H]3[C@H](C)ON(C)[C@H]3C[C@@H]42)cc1`, the max response is 0.74% (inactive).

Regarding `CNc1cc(-c2c(OC)cccc2OC)ncn1`, the max response was 3.83% (inactive).

For `Cc1cc2nc(-c3ccco3)c(Cc3cccc(F)c3)n2c(C)c1Br`, the max response is -66.2% (active).

As for `O=C(Cc1cccs1)N(CC1CCCO1)C1(C(=O)NC2CCCCC2)CCCCC1` (centres undefined), the max response is -55.8% (active).

Consider `CCC(c1nnnn1-c1ccc2c(c1)OCCO2)N1CCN(c2ccc(C(F)(F)F)cn2)CC1` (centres undefined), for which the max response is -0.412% (inactive).

Take `COc1cccc2sc(N(CCCN(C)C)C(=O)C(c3ccccc3)c3ccccc3)nc12`: the max response is 12.8% (inactive).

Turning to `O=C1NC[C@H](CCCCN2C[C@H](Cc3ccc(O)cc3)N(CCc3ccccc3)C(=O)C2=O)N(CCc2ccccc2)C1=O`, the max response was -2.29% (inactive).

As to `O=C(CCCN1C(=O)/C(=C/c2ccccc2)SC1=S)Nc1ccc(O)cc1`, the max response is 0.839% (inactive).

`CCN(CC)C(=O)CSC(Nc1cccc(F)c1)=C(C#N)C#N`: the max response was -66.7% (active).

As to `CC(=O)N(C1=C(Cl)C(=O)c2ccccc2C1=O)c1ccc(C(=O)O)cc1`, the max response is -81.9% (active).

With `O=C(Nc1ccccc1)c1ccccc1Br`, the max response was 2.77% (inactive).

With `O=C(O)c1ccc2c(=O)n3c(nc2c1)/C(=C/c1ccc(Cl)c([N+](=O)[O-])c1)CC3`, the max response is -16.4% (inactive).

Turning to `COC(=O)[C@@]12C[C@@H](CC(=O)NCCCCc3ccccc3)C(=O)N(CCc3ccc(OC)c(OC)c3)C1=CCC(C)(C)C2`, the max response was 21.2% (inactive).

Consider `Nc1c(N(Cc2ccco2)C(=O)c2cccc(F)c2)c(=O)[nH]c(=O)n1Cc1ccccc1`, for which the max response is -14.9% (inactive).
